Compound activity: PubChem BioAssay, National Center for Advancing Translational Sciences (NCATS)
Hits are enriched below; roughly 11% of the tested compounds scored in any of these assays.
BAZ2B block: inhibitors of human BAZ2B bromodomain; Q9UIF8; AlphaScreen BAZ2B-H3K14Ac peptide displacement; Potency, µM (doses to about 114 µM), without a hit: at the top dose activity change, negative = inhibition, actives largely listed as inhibitors; actives 4.4% (n = 360,000); AID 504333; also: % is scaled to controls: 0 for no effect and ±100 for the full control effect; nearly all actives have a fitted effect of over 60% in size
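BAZ2B 50 nM plus b-H3(5-23)K14Ac 50 nM, PBS pH 7.4/0.01% Tween-20, 30 min RT; compound added (max 110 uM), 30 min RT; streptavidin donor/Ni-chelate acceptor beads 10 ug/mL final, 20 min dark; AlphaScreen read.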
G9a block: G9a (human) methyltransferase inhibition | Q96KQ7 | G9a H3K9 monomethylation, AlphaScreen, 2 h | Potency, µM (series often up to 102 µM), for the others: top-dose activity, negative = inhibition, usual class: inhibitors | actives 8.8% (n = 350,000) | AID 504332; also: % is scaled to controls: 0 for no effect and ±100 for the full control effect; nearly all actives have a fitted effect of over 75% in size
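G9a (20 nM) was preincubated 15 min with compound, then reacted 2 h at room temperature with 500 nM biotin-H3K9 peptide and 20 µM SAM. Monomethyl-H3K9 detected by AlphaScreen using anti-H3K9me1 antibody.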
JMJD2A Tudor: JMJD2A Tudor domain (human) inhibition. O75164. AlphaScreen JMJD2A-Tudor / H3K4me3 peptide binding. Potency, µM (top dose mostly 114 µM), for inactives: at the top dose activity change, negative = inhibition, hits mostly inhibitors. actives 4.4% (n = 390,000); also: % is scaled to controls: 0 for no effect and ±100 for the full control effect; nearly all actives have a fitted effect of over 50% in size
L3MBTL1 block: L3MBTL1 (human) inhibition; actives 0.66% (n = 230,000); AlphaScreen L3MBTL1–H3K9me1 peptide binding; Potency, µM (top dose mostly 57.1 µM), inactives show at the top dose activity, negative = inhibition, actives largely listed as inhibitors; also: % is scaled to controls: 0 for no effect and ±100 for the full control effect; nearly all actives have a fitted effect of over 60% in size
Target sequence (Q9Y468 whole entry, looked up): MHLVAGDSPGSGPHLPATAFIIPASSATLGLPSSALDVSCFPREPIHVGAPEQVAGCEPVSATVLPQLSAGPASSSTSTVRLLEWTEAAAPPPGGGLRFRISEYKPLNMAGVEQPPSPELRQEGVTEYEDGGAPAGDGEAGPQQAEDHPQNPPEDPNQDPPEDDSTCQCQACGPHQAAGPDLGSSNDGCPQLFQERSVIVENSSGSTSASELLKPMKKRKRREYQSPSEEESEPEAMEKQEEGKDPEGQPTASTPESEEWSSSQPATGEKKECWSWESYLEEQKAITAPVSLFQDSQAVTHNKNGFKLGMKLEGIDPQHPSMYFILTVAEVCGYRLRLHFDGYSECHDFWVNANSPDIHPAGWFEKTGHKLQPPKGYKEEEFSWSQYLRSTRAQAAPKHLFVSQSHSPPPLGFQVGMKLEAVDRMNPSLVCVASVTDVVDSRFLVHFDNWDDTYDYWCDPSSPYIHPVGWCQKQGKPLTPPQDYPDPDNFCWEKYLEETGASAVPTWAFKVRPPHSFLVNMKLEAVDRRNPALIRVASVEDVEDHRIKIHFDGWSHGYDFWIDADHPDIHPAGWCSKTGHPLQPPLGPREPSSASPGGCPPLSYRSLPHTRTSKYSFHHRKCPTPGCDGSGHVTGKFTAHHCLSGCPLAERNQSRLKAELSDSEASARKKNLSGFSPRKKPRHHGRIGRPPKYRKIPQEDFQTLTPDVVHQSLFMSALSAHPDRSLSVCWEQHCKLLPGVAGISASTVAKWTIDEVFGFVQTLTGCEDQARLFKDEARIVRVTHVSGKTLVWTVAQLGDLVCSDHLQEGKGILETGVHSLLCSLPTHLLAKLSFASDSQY
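Read-out is AlphaScreen signal from streptavidin donor and nickel chelate acceptor beads (10 ug/mL final each) bridging L3MBTL1 (50 nM) and biotinylated K9-monomethylated H3(1-15) peptide (75 nM), after 30 min compound exposure at room temperature.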
HP1b binding inh: inhibitors of HP1-beta chromodomain binding to methylated histone tails; P83916; AlphaScreen HP1-beta / biotin-H3K9me3 peptide binding; Potency, µM (titrated, usually from 114 µM), for inactives: at the top dose activity change, negative = inhibition, hits mostly inhibitors; actives 0.56% (n = 390,000); AID 540317; also: nearly all actives have a fitted effect of over 70% in size
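AlphaScreen: HP1-beta (50 nM) preformed 30 min with biotin-H3(1-18)K9me3 peptide (50 nM) in PBS pH 7.4, 0.01% Tween-20. Compound added for 30 min at RT, then streptavidin donor/nickel chelate acceptor beads (10 ug/mL) for 30 min.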
Numbers without * were called inactive; ? = inconclusive; nt = no result shown; ! = not active in a repeat; [ ] = dose if it differs, or a comment. Calls follow the shape of the dose curve; as a rule, active = well fitted inhibition curve with a large enough effect; inconclusive = small, poorly fitted or top-dose-only effect; inactive = no such curve, though single readings can be large or run the other way. Potency is read from the fitted curve at half-maximal effect.

SMILES	BAZ2B block	G9a block	JMJD2A Tudor	L3MBTL1 block	HP1b binding inh
Clc1cccc(-c2csc(Nc3cccnc3)n2)c1	-3.5%	44.7µM*	-7.2%	4.8%	12.6%
O=C(NCc1ccco1)c1cccs1	-8.8%	39.8µM*	-9.4%	-12.4%	25.7%
CCCCC#Cc1ccccc1CC(=O)Nc1ccccc1	?	7.94µM*	?	10.5%	47.3%
COC(=O)c1ccc(CSc2nc3ccccc3c(=O)n2-c2ccc(OC)c(OC)c2)o1	-39.0%	-8.3%[12.7 µM]	-33.1%	nt	-1.8%
COc1ccccc1/C=N\Nc1ccccc1[N+](=O)[O-]	3.16µM*	7.94µM*	8.91µM*	-27.5%	12.6µM*
Cc1cc(Br)cc(C=Nc2ccc(N3CCOCC3)cc2)c1O	nt	nt	-11.5%	nt	32.1%
[O][C@H]1[C@@H](O)[C@@H](CO)O[C@@H](O[C@@H]2[C@@H]3OC[C@H]2O[C@H](O[C@@H]2[C@@H](O)[C@H](C[C@@H]4[C@@H]5OC[C@H]4O[CH][C@@H]5O)O[C@H](CO)[C@@H]2OS(=O)(=O)O)[C@@H]3OS(=O)(=O)O)[C@@H]1O	nt	15.8µM*	nt	nt	nt
CCOC(=O)Nc1ccc(N2CCOCC2)c(S(=O)(=O)N2CCOCC2)c1	-5.0%	76.4%	-5.1%	nt	12.2%
COc1ccc(/C(C)=N/Nc2ccc(C(=O)O)cc2)c(OC)c1	-8.4%	1.58µM*	-15.2%	-17.6%	25.2%
CC(=O)C[C@H](O)CC(=O)[C@H]1OC(=O)CCCCCCc2ccccc21	nt	nt	-15.1%	-0.5%	17.8%
N#CC1=C(N)C(C#N)(C#N)C(c2cccnc2)C2CCCC=C12 (centres undefined)	-22.5%	44.7µM*	nt	-8.6%	nt
COC(=O)/C(C#N)=C/c1c(N2CCN(c3ccccc3)CC2)nc2ccccn2c1=O	?	79.4µM*	?	nt	-20.3%
Cc1nn(C2CCS(=O)(=O)C2)c(C)c1C=O (centres undefined)	9.3%	1.3%	12.6µM*	-4.4%	-13.0%
Cn1cc(CN(CCCN2CCOCC2)C(=S)Nc2cccc(Cl)c2)c2ccccc21	?	79.4µM*	?	4.3%	-23.6%
COCCN(C(C)=O)c1nnc(-c2cnccn2)s1	1.6%	21.5%[59 µM]	-1.7%	-7.6%	39.5%
O=C1c2ccccc2C(=O)N1OS(=O)(=O)c1ccccc1	-11.3%	3.98µM*	nt	3.5%	nt
CC(C)(C)c1nc(CN2CCOCC2)cc(CN2CCOCC2)c1O	-32.2%	-7.7%[12.7 µM]	31.6µM*	nt	13.6%
N#CCCN1CCN(C(=S)c2ccc(-c3cccc(Cl)c3)o2)CC1	35.5µM*	8.91µM*	35.5µM*	-10.7%	?
CCc1ccc(O)c(N=Cc2ccccc2O)c1	?	?	?	nt	18.1%
CCOc1ccc(NC(=O)C2CCCN(S(=O)(=O)c3ccc4[nH]c(=O)ccc4c3)C2)cc1 (centres undefined)	-23.7%	-7.9%[59 µM]	50.1µM*!	nt	5.9%
COc1ccc(N2C(=O)C(Cl)=C(N(CCO)Cc3ccccc3)C2=O)cc1	?	50.1µM*	-31.2%	-5.7%	25.1%
COc1ccccc1N(CC(=O)NCCSc1ccccc1)S(=O)(=O)c1ccc(C)cc1	2.3%	-7.7%[59 µM]	-22.8%	nt	11.7%
COc1ccc2[nH]c(C(=O)O)c(NC(=O)c3cc(OC)c(OC)c(OC)c3)c2c1	-8.4%	?	-13.9%	nt	17.5%
CC(C)NC(=S)Nc1c(N)[nH]c(=O)[nH]c1=O	-0.9%	56.2µM*	-5.1%	3.6%	26.2%
CC(=O)Nc1ccc(NC(=O)CSc2cn(CC(=O)N(C(C)C)C(C)C)c3ccccc23)cc1	-22.4%	-7.0%[59 µM]	-16.5%	nt	16.4%
SMILES	BAZ2B block	G9a block	JMJD2A Tudor	L3MBTL1 block	HP1b binding inh
C/C(=C\c1ccccc1)CN1CCN(C)CC1	?	12.6µM*	-100.4%	-5.0%	?
Nc1c(C(=O)NC2CCCC2)c2nc3ccccc3nc2n1N	12.4%	50.1µM*	-20.1%	-8.4%	25.6%
CN(Cc1ccccc1)C1=CC(=[N+]2CCCCC2)CC(C)(C)C1	?	31.6µM*	-11.5%	nt	17.1%
C/C(=N/NC(=O)c1ccccc1O)c1ccc(N2C(=O)C3CCCCC3C2=O)cc1 (centres undefined)	-7.2%	-0.9%[59 µM]	-2.7%	0.5%	31.1%
Cc1ccc(-c2ccc(CCC(=O)O)n2-c2cccc(O)c2)cc1	?	14.1µM*	?	nt	-4.1%
CN(C)c1ccc(C(=O)C(O)c2ccccc2Cl)cc1 (centres undefined)	nt	nt	-9.7%	nt	6.4%
CC(C)(C)OC(=O)CC(=O)NNC(=O)c1nc2ccccc2[nH]1	nt	nt	-32.2%	nt	nt
O=C(O)c1cc(N/N=C/c2ccc(-c3ccccc3)cc2)ccc1Cl	?	16.9%[0.501 µM]	31.6µM*	nt	-24.8%
COc1ccc(NC(=O)c2cn3c4c(ccc(Cl)c4c2=O)OC(C)C3)cc1OC (centres undefined)	-9.8%	-31.9%[59 µM]	-25.4%	nt	20.1%
Oc1ccc(Cl)c2cccnc12	nt	24.0%[59 µM]	17.8µM*	nt	9.2%
O=C(CNC(=O)c1cccc(Cl)c1)OC(C(=O)Nc1cc(C(F)(F)F)ccc1Cl)c1ccccc1 (centres undefined)	nt	nt	-20.5%	nt	nt
Cc1c(CCC(=O)NCCCn2ccnc2)c(=O)oc2c(C)c3occ(C(C)(C)C)c3cc12	25.1µM*	nt	?	nt	5.3%
COc1ccc(OCc2cc(C(=O)O)c(C)o2)cc1	79.4µM*	44.7µM*	nt	?	nt
CC(=O)Nc1nc(C)c(-c2csc(Nc3cccc(C(C)=O)c3)n2)s1	-39.0%	39.8µM*	-28.8%	nt	-8.0%
Cc1cc2c(s1)c1cnn(Cc3c(F)ccc(F)c3Cl)c(=O)c1n2C	nt	nt	-28.8%	nt	nt
Brc1ccc(CNc2cc3c(cc2Br)OCCO3)cc1	31.6µM*	44.7µM*	?	?	?
CCc1ccccc1NC(=O)c1ccc2nc(C(C)C)oc2c1	-0.1%	20.7%[59 µM]	-7.3%	nt	15.1%[57 µM]
CCCOc1ccccc1-n1sc2c(c1=S)-c1cc(OC)cc3c1N(C(=O)C3=O)C2(C)C	2µM*	?	2.51µM*	nt	-80.7%
COc1cc(/C=N/NC(=O)C(C)Nc2n[nH]c(=O)[nH]c2=O)cc(OC)c1O (centres undefined)	-5.6%	35.5µM*	-15.0%	7.6%	-14.4%
COc1ccc(C(=O)Nc2ccc(NC(=O)c3cccc(F)c3)cn2)cc1	?	44.7µM*	?	nt	98.0%
O=C(Cn1c(=O)n(Cc2ccco2)c(=O)c2sc3ccccc3c21)Nc1ccc(F)cc1F	-10.6%	-3.6%[59 µM]	-15.9%	nt	34.8%
COc1ccc(C(=O)Nc2cccc(OC(=O)c3ccc(C)c(C)c3)c2)cc1	-36.1%	nt	-13.3%	6.5%	49.5%
COc1ccccc1N1CCN(C(=S)Nc2ccc3nc(N4CCOCC4)cc(C)c3c2)CC1	nt	56.2µM*	?	nt	?
CCC(C)N(CCNC(=O)CC1Oc2ccc(C)cc2NC1=O)C1CCCCC1 (centres undefined)	9.3%	50.1µM*	-14.1%	nt	36.4%
COCCn1c(SCC(=O)c2ccc(C)cc2C)nc2cc(C(=O)NC3CCCC3)ccc2c1=O	2.3%	5.2%[59 µM]	-1.9%	nt	32.1%
